# Only some compounds are listed: those with a hit (about 8% of all), similar ones and a draw of the others.
# RORgamma inh – qHTS for inhibitors of ROR gamma transcriptional activity. Drosophila S2 Gal4-RORgamma UAS-luciferase reporter, 20 h. Potency, µM (titrated, usually from 53.6 µM), for the others: at the highest dose activity change, negative = inhibition, hits mostly inhibitors. 310,000 tested, 5.4% active; also: potency is read from the fitted curve at half-maximal effect; nearly all actives have a fitted effect of over 60% in size
#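 Luminescence from a UAS-regulated Photinus luciferase reporter in stably transfected Drosophila Schneider cells is measured; decreased signal marks ROR gamma inhibition. Fusion expression is induced by 700 uM copper sulfate for 20 hr.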
# TSHR antag – Antagonists of the Thyroid Stimulating Hormone Receptor: HTS campaign; activity change, negative = inhibition, % at 11.5 µM; AID 504810, 2011; TSHR-expressing cells, TSH-stimulated cAMP HTRF, 2 h; stronger effect = lower value; Thyrotropin receptor (Homo sapiens), P16473; 330,000 tested, 0.2% active;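 active = activity change below a set negative limit, meaning inhibition stronger than a set level, cut at about -70% in these data; inconclusive = activity change between two set negative limits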
# Target sequence (P16473 whole entry, looked up): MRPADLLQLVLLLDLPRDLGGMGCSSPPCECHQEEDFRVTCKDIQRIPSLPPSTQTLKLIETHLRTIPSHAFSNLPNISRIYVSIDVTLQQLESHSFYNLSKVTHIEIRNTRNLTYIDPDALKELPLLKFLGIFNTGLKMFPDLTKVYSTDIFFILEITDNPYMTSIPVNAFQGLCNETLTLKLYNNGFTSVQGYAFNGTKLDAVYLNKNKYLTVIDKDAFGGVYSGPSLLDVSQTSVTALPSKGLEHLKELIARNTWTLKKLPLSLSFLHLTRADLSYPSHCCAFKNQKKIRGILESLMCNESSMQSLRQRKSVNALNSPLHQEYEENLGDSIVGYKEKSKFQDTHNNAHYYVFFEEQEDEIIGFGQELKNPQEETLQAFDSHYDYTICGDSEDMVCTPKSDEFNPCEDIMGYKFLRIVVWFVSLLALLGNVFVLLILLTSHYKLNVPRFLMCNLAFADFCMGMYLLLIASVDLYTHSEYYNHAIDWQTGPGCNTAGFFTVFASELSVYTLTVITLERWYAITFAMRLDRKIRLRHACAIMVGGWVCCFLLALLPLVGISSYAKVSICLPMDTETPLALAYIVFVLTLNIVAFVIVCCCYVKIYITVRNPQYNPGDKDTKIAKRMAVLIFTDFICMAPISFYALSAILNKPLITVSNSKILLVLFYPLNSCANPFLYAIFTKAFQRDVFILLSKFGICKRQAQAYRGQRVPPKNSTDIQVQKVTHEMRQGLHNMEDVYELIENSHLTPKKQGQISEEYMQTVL
#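 TSHR-expressing cells were treated with compounds, then stimulated with TSH at EC80 (4nM final) for 2 hours at 37 deg C. Cellular cAMP was measured by HTRF competition between lysate cAMP and cAMP-d2 for a cryptate-labelled anti-cAMP antibody.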
# ELG1 repair inh – qHTS screen for small molecules that inhibit ELG1-dependent DNA repair in human embryonic kidney (HEK293T) cells expressing luciferase-tagged ELG1 | HEK293T ELG1-luciferase reporter, luminescence, 16 h; DNA damage induced by 5-fluorouridine | Potency, µM (titrated, usually from 46.1 µM), inactives show at the highest dose activity change, negative = inhibition, hits mostly inhibitors | 330,000 tested, 2.3% active | AID 504467, 2011; also: potency is read from the fitted curve at half-maximal effect; nearly all actives have a fitted effect of over 55% in size
#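 In this reporter screen, reduction of luminescence relative to DMSO vehicle indicated activity. Compounds and 5-fluorouridine were added together to 2,000 cells per well, incubated for 16 hr at 37 °C, then developed with ONE-Glo.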
# Coupling enz – qHTS Assay for Inhibitors of Fructose-1,6-bisphosphate Aldolase from Giardia Lamblia: Coupling assay counterscreen. activity change, negative = inhibition, % at 58.2 µM, hits read low. AID 2472, 2010. coupling enzyme system counterscreen, AmpLite Red fluorescence. 290,000 tested, 0.67% active; in the data active = activity change below about -30%
#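 Counterscreen lacking aldolase: glyceraldehyde-3-phosphate coupling-enzyme reagent preincubated 10 min at RT with compound (at 57.5 uM final), then substrate/coupling system with AmpLite Red added; fluorescence read at 525/598 nm after 20 min RT.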
# VP16 counter – VP16 counterscreen qHTS for inhibitors of ROR gamma transcriptional activity | Drosophila S2 Gal4-VP16 UAS-luciferase, luminescence, 20 h | Potency, µM (titrated, usually from 53.6 µM), for the others: top-dose activity, negative = inhibition, most hits filed as inhibitors | 310,000 tested, 3.5% active | AID 2546, 2010;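 also: Gal4-VP16 expression switched on by copper sulfate through the metallothionein promoter; potency is read from the fitted curve at half-maximal effect; nearly all actives have a fitted effect of over 50% in size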
# * = called active by the depositor; ? = inconclusive; · = not tested or not shown; [ ] = another dose, or the depositor's remark. Unless noted, calls follow the shape of the dose curve; as a rule, active = well fitted curve in the direction sought with a large enough effect; inconclusive = small, poorly fitted or top-dose-only effect, or another doubt; inactive = no such curve, though single readings can be large; an effect the other way counts as inactive or inconclusive. % is scaled to controls: 0 for no effect and ±100 for the full control effect.
SMILES,RORgamma inh,TSHR antag,ELG1 repair inh,Coupling enz,VP16 counter
Cc1ccc(SCC(=O)OCC(=O)N2CCN(C(=O)c3ccco3)CC2)c(C)c1,·,1,?,·,·
COc1ccc(NC(=O)Nc2cccc3c2O[C@H](CN(C)C(=O)NC(C)C)[C@@H](C)CN([C@H](C)CO)C3=O)cc1,·,-10,21%,·,·
COc1ccc2nc(NC(=O)C3CCCN(S(=O)(=O)c4cccc5nonc45)C3)sc2c1 (stereo unspecified),?,-18,26µM*,-2,-4%
COc1ccc(OC)c(/C=N\NC(=O)CC(=O)NCCc2ccccc2)c1,-3%,4,-12%,-6,4%
CC(C)=CCC[C@](C)(O[C@@H]1O[C@H](CO)[C@@H](O)[C@H](O)[C@H]1O)[C@H]1CC[C@]2(C)[C@@H]1[C@H](O)C[C@@H]1[C@@]3(C)CC[C@H](O[C@@H]4O[C@H](CO)[C@@H](O)[C@H](O)[C@H]4O[C@@H]4O[C@H](CO)[C@@H](O)[C@H](O)[C@H]4O)C(C)(C)[C@@H]3[C@@H](O)C[C@]12C,19%,·,·,2,2%
Cc1cccc2cc(CN(CC3CCCO3)C(=S)NCc3ccco3)c(=O)[nH]c12 (stereo unspecified),-2%,21,18µM*,-2,-27%
CC#CC[N+](C)(C)CCCCCCCCCCCC,?,10,-20%,5,7.1µM*
CC1CN(C(=O)CCC(=O)NCCCN2CCN(Cc3ccccc3)CC2)c2cc(Cl)ccc2O1 (stereo unspecified),8%,28,8%,·,1%
COc1cc(-c2ccc(N=C=O)c(OC)c2)ccc1N=C=O,6%,·,·,·,-2%
Cc1cc(Cl)ccc1NC(=S)NCc1ccccc1,4µM*,-8,10%,0,4%[0.365 µM]
OCCCNc1cc(-c2ccnc(Nc3cccc(Cl)c3)n2)ccn1,1.8µM*,9,0.58µM*,-2,1µM*
CSc1nc2nc3c(cc2c(=O)n1-c1ccc(C)cc1)COC(C)(C)C3,29%,-6,?,-7,-10%
CC(C)Cc1ccc(CN2CCCC(NC(=O)CCN3CCCO3)C2)cc1 (stereo unspecified),18%,10,4%,·,1%
CN(C)S(=O)(=O)c1ccc(NC(=O)CSc2nnc(-c3ccco3)n2N)cc1,·,-7,?,·,·
Cc1ccc2nsnc2c1S(=O)(=O)Nc1cccc2nsnc12,?,9,0%,-34*,-1%
COCCn1c(=O)[nH]c2cc(C(=O)NCCN3CCN(c4ccc(OC)cc4)CC3)ccc2c1=O,0%,-3,9.2µM*,-3,3%
NNC(=O)c1sc2cc(C(F)(F)F)cnc2c1-c1cccnc1,14µM*,2,-1%,1,?
CCc1cc2c(N=Nc3c(O)[nH]c4ccccc34)ncnc2s1,-5%[10 µM],11,9%,3,-8%
Cc1cnc(C(=O)OC(C)C(=O)Nc2ccccc2-c2ccccc2)cn1 (stereo unspecified),·,3,-2%,·,·
NC(=O)c1c(-c2cccs2)csc1N,-4%,-2,-11%,-45*,7%
O=C(NC(NC(=S)Nc1c(Cl)cccc1Cl)C(Cl)(Cl)Cl)c1cccc([N+](=O)[O-])c1 (stereo unspecified),?,-25,?,1,8.9µM*
O=C(Nc1cccnc1)c1ccc(CN2CCc3ccccc3C2)cc1,32%,-13,8.2µM*,-7,6%
COc1ccc(C)cc1S(=O)(=O)NC(C)C(=O)NC1CC1 (stereo unspecified),-11%,23,17%,1,4%
O=C(N/N=C/c1c(O)ccc2ccccc12)c1cccc(C(F)(F)F)c1,3.2µM*,-36,?,-1,5µM*
COc1ccc(/C=N\NC(=O)c2ccc(-c3ccccc3)cc2)c(OC)c1OC,-13%,10,0%,·,0%
CC(C)OCC(O)CCc1n[nH]c(=S)n1-c1ccccc1 (stereo unspecified),1%,10,13%,1,1%
O=Cc1cc(N=Nc2ccccc2Cl)ccc1O,11µM*,-39,?,9,6%
O=c1c2cc(Br)ccc2[nH]c(=S)n1Cc1ccccn1,2.8µM*,0,14%,1,?
C[n+]1ccccc1/C=N\O,3%[2.98 µM],·,·,1,3%[17 µM]
COc1ccc(Oc2ncc3nc(-c4cn(C)c5ccccc45)c(=O)n(CCC#N)c3n2)cc1,-1%,·,·,3,-6%

# Assay outcomes from PubChem.
